We go through 62 compounds from PubChem BioAssay AID1117267 (The Scripps Research Institute Molecular Screening Center, 2014).

Each structure is given as a SMILES string. Among all 92,000 compounds or so, about 1,200 (1.3%) were called active. Many of the other results were omitted from the sample, so actives are more common in it than they were. Values without a mark were called inactive.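 How the source made its calls: active means activation above the mean of all tested compounds plus 3 SD (cut at about 9.5% in these data); inactive means the rest.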

The nature of this assay: compounds raising TTR promoter-driven luciferase – cell-based, luminescence, SH-SY5Y, TTR promoter Gaussia luciferase, primary screen (AID 1117267).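 Further: cells exposed to compounds for one day before reading; 0% = median of all test compound wells on the plate.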 Conditions: at 16.7 µM, hits give high values, 100% = recombinant luciferase protein wells.
Take `CSc1sc(C(=O)NNC(=O)c2ccc(Cl)cc2)c2c1C=CCC2`: the activation was -0.42%.
As for `O=C(N/N=C/c1cccnc1)c1cc2ccccc2cc1O`, the activation was -0.26%.
Next, `O=C(C1=C(O)C(=O)N(CCOCCO)C1c1ccccn1)c1cccs1` (configuration not stated): -0.44%; `COc1ccc(NC(=O)CCC(=O)N2CCN(S(=O)(=O)c3ccc(C)cc3)CC2)c(OC)c1`: 2.84%; `N#Cc1cccc(CN2CCC(=O)N(CCO)CC2)c1`: 14.7% (active).
In the case of `O=S(=O)(NCCc1ccccc1)c1ccccc1`, the activation is 0.09%.
For `O=C(Nc1nncs1)c1cccc(S(=O)(=O)N2CCCCC2)c1`, the activation is 0.77%.
With `Cc1ccc(C(=O)Nc2c(C#N)c(C)c(C)n2Cc2ccccc2)cc1`, the activation is 0.67%.
In the case of `Cc1ccc(C(=O)NCCNC(=O)c2cnccn2)cc1`, the activation was -0.47%.
Then `O=C(Nc1ccc(C(=O)O)cc1)/C(=C\c1ccccc1)NC(=O)c1ccc(Br)cc1`, with 0.53%; and `O=C(CCC(=O)c1cccs1)Nc1nc2ccccc2s1`, with 0.06%.
For the compound `Nc1nc(SCC(=O)Nc2ccc(Cl)c([N+](=O)[O-])c2)n[nH]1`, the activation is 9.76% (active).
For the compound `COc1cc2c(cc1CNC[C@H]1O[C@@H](n3cnc(C(N)=O)n3)[C@H](O)[C@@H]1O)OCO2`, the activation is 1.81%.
Then `CC(=O)C[C@@H]1OC[C@H](C)N1S(=O)(=O)c1ccc(C)cc1`, with 1.64%.
Regarding `CCOc1ccc(CN2CCN(Cc3ccon3)CC2CCO)cc1` (configuration not stated), the activation is 7.67%.
Next, `CCOC(=O)c1c(NC(=O)c2ccc(Br)o2)sc2c1CCCC2`: 12.3% (active).
For `COc1ccc(CCNC(=O)COc2ccc3c(c2)OCO3)cc1`, the activation was -1.39%.
In the case of `COc1ccc(CCOC(=O)CNC(=O)c2ccc(Cl)cc2Cl)cc1`, the activation is -0.5%.
For `Cc1nc(Cl)cc(N/N=C/c2ccccc2)n1`, the activation is -2.14%.
Next, `O=S(=O)(Nc1ccccn1)c1cccc(S(=O)(=O)c2ccc(Cl)cc2)c1`: 1.15%.
Next, `O=C(CCC1CCN(C(=O)c2cccc(Cl)c2F)CC1)Nc1ccccc1`: -1.31%; `O=C(Nc1ccccc1C(=O)N1CCCCCC1)c1ccccc1Cl`: 21.4% (active).
As for `CCOc1ncccc1C(=O)N(C)CC(=O)Nc1ccc(F)cc1`, the activation was 4.43%.
`COc1ccc(CN2CN(C3CCCC3)CSC2=S)cc1`: the activation was -1.82%.
For `COc1ccc(Cn2cc(COC(=O)N(C)Cc3ccccc3)nn2)cc1`, the activation was 0.33%.
`Cc1cc(C(=O)CSc2nc(N)cc(=O)[nH]2)c(C)n1Cc1ccco1`: the activation is 0.58%.
Turning to `COc1ccc(-c2ccc(Nc3ccc(S(=O)(=O)N4CCCC4)cc3)nn2)cc1OC`, the activation is -5.27%.
`Cn1cc(CN2CCC(C(O)CCc3ccccc3)CC2)c(-c2ccccc2F)n1` (configuration not stated): the activation is -1.93%.
Turning to `O=C(CN1CCOCC1)Nc1c(Cl)cc(Cl)cc1Cl`, the activation is -1.15%.
With `CN(C)c1ccc(NC(=O)CN2C3CCCC2CC(NC(=O)c2ccccc2)C3)cc1` (configuration not stated), the activation is -2.32%.
Then `CC(=O)c1c(C)[nH]c(C(=O)COc2ccc3c(C)cc(=O)oc3c2)c1C`, with 11.5% (active); and `COc1ccc(S(=O)(=O)Nc2ccc(S(=O)(=O)N3CCCCC3)cc2)cc1OC`, with -1.7%; and `CCc1nn(CCCC(=O)Nc2ccc(C)c(C)c2)c(=O)c2cc3occc3n12`, with -0.44%.
Then `NC(=O)C1(Nc2ccccc2Cl)CCCC1`, with -2.76%; and `COc1ccc(C2c3ccc(O)cc3Oc3ncn(CCCO)c(=N)c32)cc1OC` (configuration not stated), with 9.86% (active); and `O=C1CCN(CCc2ccccc2)CCN1CCOc1ccccc1`, with 0.26%.
Regarding `O=C(CCC(=O)c1cccs1)NCc1ccccc1`, the activation was 9.7% (active).
Consider `CCOc1cccc(NC(=O)C2CCCN(S(=O)(=O)c3ccc(OC)cc3)C2)c1` (configuration not stated), for which the activation is -2.33%.
`COc1cc(NS(=O)(=O)c2ccc(NC(=O)CN3C(=O)c4ccccc4C3=O)cc2)ncn1`: the activation was 0.85%.
Turning to `COc1cc(C(=O)NNC(=O)CN2C(=O)NC3(CCCC3)C2=O)cc(OC)c1OC`, the activation was -1.23%.
Turning to `CCOc1ccccc1NC(=O)COc1ccc(S(=O)(=O)N2CCCC2)cc1`, the activation is 15.6% (active).
Turning to `CCOc1ccc(N=C2NC(=O)S/C2=C\c2ccc(O)cc2)cc1`, the activation was 11.2% (active).
Consider `CCOc1ccc(NC(=O)CSc2nc3ccccc3c(=O)n2Cc2cccs2)cc1`, for which the activation was 0.62%.
Next, `CSCCC(NC(N)=O)C(=O)N(C)CC(=O)Nc1ccc(C)cc1` (configuration not stated): 22.6% (active); `CCSc1nc(O)c(C(c2cccc(OC)c2)c2c(O)nc(SCC)[nH]c2=O)c(=O)[nH]1`: 1.15%; `COc1cc(NS(=O)(=O)c2ccc(NC(=O)c3ccc([N+](=O)[O-])cc3)cc2)ncn1`: -0.02%.
Then `O=C(CN1C(=O)CC(c2ccccc2)S(=O)(=O)c2ccccc21)NC1CCCC1` (configuration not stated), with 4.27%; and `COc1ccccc1N1CCN(Cc2nnnn2CCc2ccccc2)CC1`, with -0.88%.
Next, `Cc1ccn(CC(=O)N2N=C(C(F)F)CC2(O)C(F)F)n1` (configuration not stated): -1.11%; `COc1ccccc1/C=N/Nc1nc(C)c(C(C)=O)s1`: 0.48%; `O=S(=O)(NCCCN1CCOCC1)c1ccc(F)c(Cl)c1`: 14.3% (active).
Regarding `CC(=O)Nc1ccc(C(=O)Nc2nc(-c3cc(C)n(Cc4ccccc4)c3C)cs2)cc1`, the activation was -0.51%.
Take `CC1Cc2ccccc2N1S(=O)(=O)c1cccc(C(=O)OCC(=O)N2CCOCC2)c1` (configuration not stated): the activation was 2.01%.
On to `Cc1c(C#N)c(NC(=O)c2ccccc2)n(Cc2ccccc2)c1C`, for which the activation is 10.7% (active).
Then `CCc1cc2c(NC(Cc3ccccc3)C(=O)O)ncnc2s1` (configuration not stated), with 0.89%; and `Cc1ccc(C(=O)COC(=O)CCCC(=O)NC2CCCCC2)cc1[N+](=O)[O-]`, with -0.69%.
Then `Cc1ccc(NC(=O)CN(C)C(=O)COC(=O)c2nccnc2N)cc1`, with -0.56%.
Turning to `O=C(O)C1OC(C(=O)O)C2C1C(F)(F)C2(F)F` (configuration not stated), the activation is 15.5% (active).
As to `CC(=O)Nc1ccc(N2C(=O)CC(Sc3nccc(C)n3)C2=O)cc1` (configuration not stated), the activation was -1.45%.
Then `CCOc1ccc(NC(=O)COc2ccc(S(=O)(=O)N3CCCC3)cc2)cc1`, with 11.4% (active).
Next, `CCC(C)[C@H]1COCCS(=O)(=O)N1Cc1ccc(C)cc1` (some centres not stated): 1.12%.
As to `Cc1cccc(NC(=O)Nc2nnc(-c3ccccc3)o2)c1`, the activation is -2.14%.
